# Measurements as given in PMC4336329 (PLoS ONE, 2015).
# The whole screen tested about 310,000 compounds, of which about 2,200 (0.71%) showed an effect of 50% or more. Effects have a minus sign here. This is one part of a sample in which strong results are shown more often than they occur.
# Biological target: human ether-à-go-go-related gene (hERG) potassium channel (human, UniProt Q12809)
# Test: primary screen, population patch clamp on CHO cells stably expressing hERG; higher = less effect of the substance
# Sequence of human ether-à-go-go-related gene (hERG) potassium channel (Q12809 whole entry, looked up): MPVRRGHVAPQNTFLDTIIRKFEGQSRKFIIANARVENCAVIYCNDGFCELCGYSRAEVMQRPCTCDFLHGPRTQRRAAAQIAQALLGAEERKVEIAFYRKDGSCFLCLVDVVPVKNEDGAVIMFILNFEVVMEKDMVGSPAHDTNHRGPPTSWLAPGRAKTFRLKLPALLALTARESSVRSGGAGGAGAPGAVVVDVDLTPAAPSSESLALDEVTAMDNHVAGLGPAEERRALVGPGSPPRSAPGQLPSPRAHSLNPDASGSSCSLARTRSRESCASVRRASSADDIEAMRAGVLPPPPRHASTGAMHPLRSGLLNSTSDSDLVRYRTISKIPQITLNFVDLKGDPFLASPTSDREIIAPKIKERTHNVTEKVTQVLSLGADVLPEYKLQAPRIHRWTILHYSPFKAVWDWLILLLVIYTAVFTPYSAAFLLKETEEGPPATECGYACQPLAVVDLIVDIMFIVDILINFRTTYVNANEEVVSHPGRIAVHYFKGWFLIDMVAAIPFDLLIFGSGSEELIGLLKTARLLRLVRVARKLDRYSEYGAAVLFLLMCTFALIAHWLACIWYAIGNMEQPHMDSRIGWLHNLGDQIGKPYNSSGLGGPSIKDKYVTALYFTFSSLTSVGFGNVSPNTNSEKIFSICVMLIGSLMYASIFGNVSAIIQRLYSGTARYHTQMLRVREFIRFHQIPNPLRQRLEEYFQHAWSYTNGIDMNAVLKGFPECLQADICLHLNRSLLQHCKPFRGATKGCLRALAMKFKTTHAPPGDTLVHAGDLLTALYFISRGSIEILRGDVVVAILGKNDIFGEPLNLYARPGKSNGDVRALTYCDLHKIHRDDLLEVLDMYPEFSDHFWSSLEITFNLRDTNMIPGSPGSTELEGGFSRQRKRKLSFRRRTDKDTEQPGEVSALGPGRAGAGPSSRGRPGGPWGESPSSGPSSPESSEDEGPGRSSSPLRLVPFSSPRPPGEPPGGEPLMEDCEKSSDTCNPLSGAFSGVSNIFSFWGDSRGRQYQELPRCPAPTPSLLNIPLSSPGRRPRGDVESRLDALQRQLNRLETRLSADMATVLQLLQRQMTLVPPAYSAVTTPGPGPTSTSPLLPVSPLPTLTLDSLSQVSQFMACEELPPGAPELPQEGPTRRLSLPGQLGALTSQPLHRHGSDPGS
row,Structure (SMILES),"hERG current change (%, negative = inhibition) at 1uM"
1,O=C(Nc1ccnn1C1CCN(Cc2cccnc2)CC1)c1ccccc1Cl,-11.5%
2,N#Cc1ccc(C2=CC(=O)C[C@H](c3ccc(F)cc3)C2)cc1,-61.4%
3,CCC(C)Nc1nc(-c2ccccn2)nc2ccccc12 (stereo not shown),-11.6%
4,O=c1ccc(-c2n[nH]c(=S)n2-c2ccc(F)c(Cl)c2)n[nH]1,14.8%
5,C/C(CC(=O)Nc1ccc(F)cc1)=N\NC(=O)Cc1csc(N)n1,16.1%
6,CCCCCC(=O)Nc1ccc(N2CCN(CC)CC2)c(Cl)c1,-55.6%
7,O=c1c2c3c(sc2n(CCN2CCCC2)c(=O)n1Cc1ccco1)CCCCC3,-67%
8,CCc1ccc2oc(C(=O)N3CCN(c4ccc(OC)cc4)CC3)cc(=O)c2c1,1.45%
9,Cc1ccccc1NC(=O)CSc1ccc2nnc(-c3ccccn3)n2n1,7.85%
10,COc1ccc(/C=C(\NC(=O)c2ccc(Cl)cc2)C(=O)NCCCN2CCOCC2)cc1OC,9.09%
11,O=C(NCCCn1ccnc1)/C(=C\c1ccccc1Cl)NC(=O)c1ccccc1,6.1%
12,CCCCC(O)(CCN1CCOCC1)c1ccc(Cl)cc1.Cl (stereo not shown),-51.3%
13,Cc1ccc(C)n1-c1ccc(C(=O)Nc2ccccc2F)cc1,10.7%
14,Cc1cccc(CSc2ccc3nnc(-c4cccnc4)n3n2)c1,-16%
15,O=C1NCCc2c1[nH]c1ccccc21,-4.21%
16,Cc1oc(-c2cccc(Cl)c2)nc1CN1CCC(C(=O)NCc2ccco2)CC1,-70.4%
17,O=C(CSCc1ccccc1)N/N=C/c1cc2c(cc1Br)OCO2,8.61%
18,Cc1ccc(Cn2cccc(NC(=O)CCC3CCCC3)c2=O)cc1,1.91%
19,COc1ccc(-c2c[n+]3c(n2-c2ccccc2)SCC3)cc1.[Br-],-6.21%
20,CC1CCCCC1NC(=O)COC(=O)c1ccc(N(C)C)cc1 (stereo not shown),9.14%

row,Structure (SMILES),"hERG current change (%, negative = inhibition) at 1uM"
1,Cc1cccn2c(=O)c3cc(C(=O)NCc4cccnc4)c(=N)n(C(C)C)c3nc12,-67.3%
2,C(=C\c1ccccc1)/CSc1nnc(-c2ccccc2)n1Cc1ccco1,-45.4%
3,COc1ccc(/C=C(\NC(=O)c2ccc(C)cc2)C(=O)NCCCN2CCOCC2)cc1OC,14.1%
4,O=C(c1ccc2c(c1)OCO2)C1CCCN(Cc2ccc(OC(F)F)cc2)C1 (stereo not shown),-53%
5,Cc1ccc(CSc2ccc3nnc(-c4ccccn4)n3n2)cc1,-36.5%
6,COc1ccc(-[n+]2c(-c3ccccc3)cc(-c3ccccc3)cc2-c2ccccc2)cc1.[O-][Cl+3]([O-])([O-])[O-],-29.2%
7,O=C(NC(NC(=S)Nc1ccccc1C(=O)O)C(Cl)(Cl)Cl)c1ccco1 (stereo not shown),5.62%
8,CCN(CC)CCN1C(=O)c2ccccc2NC1c1ccc(Br)cc1 (stereo not shown),-82.8%
9,CN(CCc1ccccn1)Cc1ccc(Cl)c(Cl)c1,-0.903%
10,O=C(Oc1ccc2c(c1)CCC2)N1CCOCC1,11.3%
11,CCNS(=O)(=O)c1ccc(CCC(=O)N2CCN(c3cc(Cl)ccc3C)CC2)cc1,12.4%
12,C[n+]1c2n(c3ccccc31)N=C(c1ccc(-c3ccccc3)cc1)CS2.[Br-],-39%
13,OCC1(CCOc2ccccc2)CCN(Cc2ccc(OC(F)F)cc2)CC1,-87.1%
14,COCCCn1c(=N)c(C(=O)NCC2CCCO2)cc2c(=O)n3ccccc3nc21 (stereo not shown),-44.3%
15,CCN(CC(=O)NCCc1ccc(F)cc1)Cc1nc2ccccc2c(=O)[nH]1,1.66%
16,Cc1cc(C(=O)NC2=NCCS2)cs1,-13%
17,CCN1/C(=C/c2ccc3cc(C)ccc3[n+]2CC)Sc2ccc3sccc3c21.[I-],10.9%
18,O=C(N/N=C/c1cc2c(cc1[N+](=O)[O-])OCO2)c1ccccn1,10.1%
19,CNC(=S)N1CCN(c2cccc(OC)c2)CC1,7.07%
20,O=C(O)C1CC=CCC1C(=O)N1CCCC1 (stereo not shown),-1.33%

row,Structure (SMILES),"hERG current change (%, negative = inhibition) at 1uM"
1,CCN(C(=O)c1ccc2c(OC)n(CC)nc2c1)c1ccc(OC)cc1,0.888%
2,CCOc1ccc(CC(=O)NNC(=S)NC2CCCCC2)cc1OCC,7.2%
3,Cc1cc(=O)oc2cc(OCCCN3C(=O)c4ccccc4C3=O)ccc12,-0.574%
4,O=C(Cn1ncc2c1-c1ccccc1OC2)N1CCN(Cc2ccc3c(c2)OCO3)CC1,-31%
5,COC(=O)c1ccccc1NC(=O)CN1CCN(C23CC4CC(CC(C4)C2)C3)CC1,-75%
6,CCS(=O)(=O)c1ccc(O)c(NC(=O)COc2ccccc2)c1,12.6%
7,CCn1cc(C(=O)NCc2ccco2)c2cc(OC)c(OC)cc2c1=O,-8.54%
8,O=C(COC(=O)CCC(=O)c1ccc(F)cc1)Nc1nnc(-c2ccccc2)o1,-0.682%
9,COc1cccc(CN2CCCC(C(=O)c3ccc4c(c3)OCO4)C2)c1O (stereo not shown),-44.6%
10,COc1ccccc1N1CCN(CC(O)COCc2cccs2)CC1.Cl (stereo not shown),0.795%
11,O=S(=O)(c1cccs1)N1CCN(c2ccnc3cc(Cl)ccc23)CC1,-2.74%
12,CCN1CCN(c2c(Cl)cccc2NC(=O)c2ccc([N+](=O)[O-])cc2)CC1,-15.9%
13,CC(=O)NCCC(=O)Nc1nc2ccc(Oc3ccccc3)cc2s1,2.19%
14,Cc1cccn2c(=O)c3cc(C(=O)NCc4ccco4)c(=N)n(C4CCCC4)c3nc12,-85.5%
15,CCN1CCN(c2nc(Nc3cccc(C)c3)nc(N)c2[N+](=O)[O-])CC1,-36.9%
16,COc1ccc(CCC(=O)N2CCN(c3ccccc3)CC2)cc1OC,13.5%
17,CCc1[nH]nc2c1C1(C(=O)N(Cc3ccccc3)c3ccccc31)C(C#N)=C(N)O2 (stereo not shown),15.5%
18,O=C(NCCCn1ccnc1)c1cccc(Br)c1,6.56%
